Data on 18 compounds can be found in ChEMBL document CHEMBL5606460, “ASAP - DENV-2 NS2B-NS3 protease fluorescence single point” (2024).

What is called inhibition is the relative decrease from the control value, in per cent.

This test concerns the target Genome polyprotein (dengue virus type 2) (UniProt P29990).

In all, about 2,000 compounds went through this assay and about 110 (5.5%) showed an effect of 50% or more. Only a selection was taken, and strong results are over-represented in it overall.

Regarding `Cc1cc(CO)c2cccc(Cc3cccc(NC(=O)Cc4c[nH]c5ccccc45)c3)c2n1`, the inhibition reads like this: (Thailand/16681/1984, Concentration 49.95 uM, Number of replicates 2.0, Standard deviation 0.8412168519630298 %) -0.469%; (Thailand/16681/1984, Concentration 99.9 uM, Number of replicates 2.0, Standard deviation 1.20193607081355 %) 3.26%.
As to `Cc1cc(CO)c2cccc(Cc3ccccc3NC(=O)C[C@H]3CCCN3)c2n1`, the inhibition by setting is: (Thailand/16681/1984, Concentration 49.95 uM, Number of replicates 2.0, Standard deviation 2.3110961437297597 %) -1.74%; (Thailand/16681/1984, Concentration 99.9 uM, Number of replicates 1.0) -1.01%.
Consider `Cc1cnccc1NC(=O)c1cncc(S(C)(=O)=O)c1`, for which the inhibition runs as follows: (Thailand/16681/1984, Concentration 49.5 uM, Number of replicates 2.0, Standard deviation 0.09362930826064811 %) 1.61%; (Thailand/16681/1984, Concentration 99.01 uM, Number of replicates 2.0, Standard deviation 0.10343333957385824 %) 2.02%; (Thailand/16681/1984, Concentration 198.0 uM, Number of replicates 2.0, Standard deviation 0.39657621920361824 %) 2.99%.
For `COc1cc(CC(=O)NCc2cccnc2)nc(N2CCNCC2)n1`, the inhibition by setting is: (Thailand/16681/1984, Concentration 49.5 uM, Number of replicates 2.0, Standard deviation 1.473545535483215 %) -5.12%; (Thailand/16681/1984, Concentration 99.01 uM, Number of replicates 2.0, Standard deviation 1.7989399422367844 %) -4.77%; (Thailand/16681/1984, Concentration 198.0 uM, Number of replicates 2.0, Standard deviation 1.3802101593440819 %) -3.61%.
Consider `O=C(O)c1cc(Cl)ccc1NS(=O)(=O)c1ccc(Oc2ccccc2Cl)cc1`, for which the inhibition runs as follows: (Thailand/16681/1984, Concentration 49.5 uM, Number of replicates 2.0, Standard deviation 0.09788858447746204 %) 95.7%; (Thailand/16681/1984, Concentration 99.01 uM, Number of replicates 2.0, Standard deviation 0.14802782416517393 %) 94.6%; (Thailand/16681/1984, Concentration 198.0 uM, Number of replicates 2.0, Standard deviation 0.06255266668592849 %) 91.9%.
Take `CNC(=O)c1cc(Cl)ccc1NS(=O)(=O)c1ccc(NS(C)(=O)=O)cc1`: the inhibition (Thailand/16681/1984, Concentration 49.5 uM, Number of replicates 2.0, Standard deviation 0.6295365180266114 %) is 1.5%; the inhibition (Thailand/16681/1984, Concentration 99.01 uM, Number of replicates 2.0, Standard deviation 0.4200098669756753 %) came to 3.13%; the inhibition (Thailand/16681/1984, Concentration 198.0 uM, Number of replicates 2.0, Standard deviation 0.4807630318175827 %) was determined as 6.02%.
In the case of `CNC(=O)c1cc(Cl)cc(C)c1NS(=O)(=O)c1ccc(Oc2ccccc2Cl)cc1`, the inhibition was -4.39% (Thailand/16681/1984, Concentration 49.5 uM, Number of replicates 2.0, Standard deviation 1.9936078061389018 %); -5.53% (Thailand/16681/1984, Concentration 99.01 uM, Number of replicates 2.0, Standard deviation 1.8430300976388188 %); -7.09% (Thailand/16681/1984, Concentration 198.0 uM, Number of replicates 2.0, Standard deviation 2.010624849106266 %).
With `CNC(=O)c1cnncc1NS(=O)(=O)c1ccc(Oc2ccccc2Cl)cc1`, the inhibition was 2.22% (Thailand/16681/1984, Concentration 49.5 uM, Number of replicates 2.0, Standard deviation 2.9688082409176766 %); 7.71% (Thailand/16681/1984, Concentration 99.01 uM, Number of replicates 2.0, Standard deviation 2.2862743420867915 %); 19.5% (Thailand/16681/1984, Concentration 198.0 uM, Number of replicates 2.0, Standard deviation 2.701916446857586 %).
Take `CNC(=O)c1cc(Cl)ccc1NS(=O)(=O)c1ccc(OC)cc1`: the inhibition (Thailand/16681/1984, Concentration 49.5 uM, Number of replicates 2.0, Standard deviation 1.598704816821166 %) is -9.51%.
`O=S(=O)(Nc1ccc(Cl)cc1)c1ccc(Oc2ccccc2Cl)cc1`: the inhibition was 12.2% (Thailand/16681/1984, Concentration 49.5 uM, Number of replicates 2.0, Standard deviation 0.04775136783847868 %); 22.7% (Thailand/16681/1984, Concentration 99.01 uM, Number of replicates 2.0, Standard deviation 0.32853232391890236 %); 44.5% (Thailand/16681/1984, Concentration 198.0 uM, Number of replicates 2.0, Standard deviation 1.060565762839157 %).
As to `CNC(=O)c1cc(OC)ccc1NS(=O)(=O)c1ccc(Oc2ccccc2Cl)cc1`, the inhibition (Thailand/16681/1984, Concentration 49.5 uM, Number of replicates 2.0, Standard deviation 1.018543331825067 %) was 7.08%; the inhibition (Thailand/16681/1984, Concentration 99.01 uM, Number of replicates 2.0, Standard deviation 0.3266212172200244 %) stood at 15.5%; the inhibition (Thailand/16681/1984, Concentration 198.0 uM, Number of replicates 2.0, Standard deviation 0.9287695329724984 %) amounted to 21.9%.
`CNC(=O)c1cc(Cl)ccc1NS(=O)(=O)c1ccc(Oc2ccccc2Cl)cc1`: the inhibition was determined as 57.1% (Thailand/16681/1984, Concentration 49.5 uM, Number of replicates 2.0, Standard deviation 2.214504665393713 %); 89.7% (Thailand/16681/1984, Concentration 99.01 uM, Number of replicates 2.0, Standard deviation 0.44410505168195935 %); 89.7% (Thailand/16681/1984, Concentration 198.0 uM, Number of replicates 2.0, Standard deviation 0.048202507704939286 %).
For `O=C(O)c1cc(Cl)ccc1NS(=O)(=O)c1ccc(Br)cc1`, the inhibition runs as follows: (Thailand/16681/1984, Concentration 49.5 uM, Number of replicates 2.0, Standard deviation 1.3795853744617563 %) 7.98%; (Thailand/16681/1984, Concentration 99.01 uM, Number of replicates 2.0, Standard deviation 2.3616490916140984 %) 19.6%; (Thailand/16681/1984, Concentration 198.0 uM, Number of replicates 2.0, Standard deviation 0.9946440456706616 %) 67%.
As for `O=C(NCc1ccccc1)c1cc(O)ccc1NS(=O)(=O)c1ccc(Oc2ccccc2Cl)cc1`, the inhibition turned out to be 33.5% (Thailand/16681/1984, Concentration 49.5 uM, Number of replicates 2.0, Standard deviation 0.5844803568567073 %); 55.3% (Thailand/16681/1984, Concentration 99.01 uM, Number of replicates 2.0, Standard deviation 0.18145668135528656 %); 60.6% (Thailand/16681/1984, Concentration 198.0 uM, Number of replicates 2.0, Standard deviation 0.23302823954279267 %).
For the compound `CNS(=O)(=O)c1ccc(Oc2ccccc2Cl)cc1`, the inhibition runs as follows: (Thailand/16681/1984, Concentration 49.5 uM, Number of replicates 2.0, Standard deviation 2.6119045762628477 %) -1.72%; (Thailand/16681/1984, Concentration 99.01 uM, Number of replicates 2.0, Standard deviation 1.5233102161282106 %) -0.429%; (Thailand/16681/1984, Concentration 198.0 uM, Number of replicates 2.0, Standard deviation 1.4243001461587221 %) 1.7%.
As for `Cc1cc(CO)c2cccc(Cc3ccccc3C(=O)N[C@@H](CCCN)C(=O)O)c2n1`, the inhibition is -9.67% (Thailand/16681/1984, Concentration 49.95 uM, Number of replicates 2.0, Standard deviation 1.450239339781055 %) and 0.782% (Thailand/16681/1984, Concentration 99.9 uM, Number of replicates 2.0, Standard deviation 1.946109361538337 %).
In the case of `CCOC(=O)c1cc(CNCc2nnc3ccccn23)[nH]n1`, the inhibition by setting is: (Thailand/16681/1984, Concentration 49.5 uM, Number of replicates 2.0, Standard deviation 0.017813955579008514 %) 6.64%; (Thailand/16681/1984, Concentration 99.01 uM, Number of replicates 2.0, Standard deviation 0.5926797733534107 %) 7.63%; (Thailand/16681/1984, Concentration 198.0 uM, Number of replicates 2.0, Standard deviation 1.0587355780894199 %) 6.43%.
Turning to `Cc1cc(CO)c2cccc(CC(=O)N[C@H](Cc3c[nH]cn3)C(=O)O)c2n1`, the inhibition runs as follows: (Thailand/16681/1984, Concentration 49.95 uM, Number of replicates 2.0, Standard deviation 0.5871204354474296 %) 9.25%; (Thailand/16681/1984, Concentration 99.9 uM, Number of replicates 2.0, Standard deviation 0.6044303147182479 %) 24.8%.
